Assay results taken from PubChem BioAssay (NCATS).
Records with an inconclusive call do not appear. Where a call stands in place of a potency, no number is given. Active and inactive are the calls of the source. Unless noted, the call rests on the fitted dose curve; in most records, active means well fitted curve in the direction sought with a large enough effect; inconclusive means small, poorly fitted or top-dose-only effect, or another doubt; inactive means no such curve, though single readings can be large; an effect the other way counts as inactive or inconclusive.

Tests used:
[1] = biological target: Aldehyde dehydrogenase, mitochondrial (Homo sapiens) (UniProt P05091); assay: qHTS for Inhibitors of the Aldehyde Dehydrogenase Family (ALDH2) Confirmatory screens (AID 2061303; active means well fitted inhibition curve with a large enough effect; title and protocol of this record describe different tests; further: nearly all actives have a fitted effect of over 45% in size)
[2] = qHTS for Inhibitors of the Aldehyde Dehydrogenase Family (ALDH1A2, ALDH1A3, ALDH2, ALDH3A1) (AID 2061307); further: nearly all actives have a fitted effect of over 50% in size; on potency: test system not described further here
[3] = biological target: Retinal dehydrogenase 2 (Homo sapiens) (UniProt O94788); assay: qHTS for Inhibitors of the Aldehyde Dehydrogenase Family (ALDH1A2) Confirmation screens (AID 2061314); further: nearly all actives have a fitted effect of over 65% in size
[4] = biological target: Aldehyde dehydrogenase 1A1 (Homo sapiens) (UniProt P00352); assay: qHTS for Inhibitors of the Aldehyde Dehydrogenase Family (ALDH1A1) Confirmatory screens (AID 2061316); further: nearly all actives have a fitted effect of over 65% in size
[5] = biological target: Aldehyde dehydrogenase, mitochondrial (Homo sapiens) (UniProt P05091); assay: qHTS for Inhibitors of the Aldehyde Dehydrogenase Family (ALDH2) Primary screen (AID 2061308); further: nearly all actives have a fitted effect of over 55% in size
[6] = biological target: Retinaldehyde dehydrogenase 3 (Homo sapiens) (UniProt P47895); assay: qHTS for Inhibitors of the Aldehyde Dehydrogenase Family (ALDH1A3) Confirmatory screens (AID 2061311); further: nearly all actives have a fitted effect of over 60% in size
[7] = biological target: Retinaldehyde dehydrogenase 3 (Homo sapiens) (UniProt P47895); assay: qHTS for Inhibitors of the Aldehyde Dehydrogenase Family (ALDH1A3) Primary screen (AID 2061315)
[8] = biological target: Retinaldehyde dehydrogenase 3 (Homo sapiens) (UniProt P47895); assay: qHTS for Inhibitors of the Aldehyde Dehydrogenase Family (ALDH1A3) Validation screen (AID 2061312); further: nearly all actives have a fitted effect of over 45% in size
Potency means the concentration at half of the fitted maximal effect.

SMILES | Potency [1] | Potency [2] | Potency [3] | Potency [4] | Potency [5] | Potency [6] | Potency [7] | Potency [8]
N#Cc1cccc(NC(=S)N[C@H]2CO[C@H]3[C@@H]2OC[C@@H]3n2nnnc2Oc2cccc(N3CCOCC3)c2)c1 | inactive | 6.31 µM (active) | inactive | 10.2 µM (active) |  |  |  | 
CN1CCN(c2cccc(CNc3nn4c(=O)c5ccccc5nc4s3)c2)CC1 | inactive |  | 25.2 µM (active) |  | inactive | inactive | inactive | 
CCOc1ccccc1-c1nnc2n1N=C(c1cccc(OC)c1)CS2 | inactive |  | inactive |  | inactive | inactive | inactive | 
CN(C)C(=O)Nc1cc(-c2ccccc2)ccc1N(C)C | inactive | inactive |  |  |  |  | 28.2 µM (active) | 
O=C(O)c1ccc(-n2cccc2/C=C2\SC(=O)N(Cc3cccc(Cl)c3)C2=O)cc1 | 11.3 µM (active) | 1.79 µM (active) |  | 7.98 µM (active) |  |  | inactive | 
O=C1CCCC2=C1C(c1ccccc1Cl)N=C(c1ccccn1)N2 (centres undefined) | inactive | inactive |  |  |  |  | inactive | 
NC(=O)C1CCN(c2nc(-c3ccc(F)cc3)cs2)CC1 | inactive |  | inactive |  | inactive | inactive | inactive | 
CC(=O)NC(c1ccco1)c1cc(Cl)c2ccc(N3CCCCC3)nc2c1O (centres undefined) | 10.1 µM (active) |  | 1.59 µM (active) | 2.25 µM (active) | inactive | 11.3 µM (active) | inactive | 
O=C(/C=C/c1ccc([N+](=O)[O-])o1)Nc1cccc([S+](=O)([O-])Nc2ccccc2F)c1 | inactive |  | 7.98 µM (active) | 7.98 µM (active) | inactive | inactive | inactive | 
CC(C)(C)OC(=O)NC1CCN(c2nc(-c3ccc(Br)cc3)cs2)CC1 | inactive |  | inactive | inactive | inactive | inactive | inactive | 
O=C1CCCC2=C1C(c1[nH]ncc1Cl)NC(=NCc1ncc[nH]1)N2 (centres undefined) | inactive |  | inactive | inactive | inactive | inactive | inactive | 
N#CN1CCC(NS(=O)(=O)c2ccc(F)cc2)CC1 | inactive |  | inactive | inactive | inactive | inactive | inactive | 
O=S(=O)(Nc1cc(O)cc2cccnc12)c1ccc(Cl)s1 | 8.96 µM (active) |  | 2.01 µM (active) | 4 µM (active) | 0.631 µM (active) | 0.504 µM (active) |  | 
C=C[C@H]1[C@H](O[C@@H]2O[C@H](CO)[C@@H](O)[C@H](O)[C@H]2O)OC=C(C(=O)OC)[C@H]1CCOC(=O)c1cc(O)c(O)c(O)c1 | inactive |  | inactive | inactive | inactive | 6.18 µM (active) |  | 
C#Cc1nc(Nc2cccc(Cl)c2)nc(NC2CCCC2)n1 | 31.6 µM (active) |  | 8.91 µM (active) |  | inactive | 14.1 µM (active) | inactive | 
NC(=O)N1CCN(c2nc(-c3ccc(Br)cc3)cs2)CC1 | inactive |  | inactive | inactive | inactive | inactive | inactive | 
O=C1c2ccccc2NC(c2ccc(-c3ccccc3F)o2)N1O (centres undefined) | 11.3 µM (active) |  | 25.2 µM (active) |  | 8.91 µM (active) | inactive | inactive | 
NC(=O)C1CCN(c2nc(-c3ccc(Cl)cc3)cs2)CC1 | inactive |  | inactive | inactive | inactive | inactive | inactive | 
NC(=O)C1CCN(c2ncc(-c3cccc(N4CCCC4)c3)s2)CC1 | 12.7 µM (active) |  | 11.3 µM (active) | 3.57 µM (active) | inactive | 7.98 µM (active) | inactive | 

SMILES | Potency [1] | Potency [2] | Potency [3] | Potency [4] | Potency [5] | Potency [6] | Potency [7] | Potency [8]
O=C(CN1C(=O)CC(c2ccco2)Sc2ccccc21)Nc1ccccc1F (centres undefined) | inactive |  | inactive | 2.52 µM (active) | inactive | inactive | inactive | 
COc1ccc(C2=Nn3c(nnc3-c3ccccc3O)SC2)cc1 | inactive |  | inactive |  | inactive | inactive | inactive | 
Cc1cc(C)nc(NC(=S)N2CCN(c3cccc4ccncc34)CC2)c1 | 12.7 µM (active) |  | 10.1 µM (active) | 4 µM (active) | 3.16 µM (active) | 11.3 µM (active) |  | 
Cc1cc(C=CC#N)cc(C)c1Nc1nc(Nc2ccc3c(c2)CCC3)c2[nH]cnc2n1 | inactive |  | inactive |  | inactive | inactive | inactive | 
COc1ccc([N+](=O)[O-])c(S(=O)(=O)c2ccc(Cl)cc2)n1 | 5.04 µM (active) |  | 15.8 µM (active) | 1.27 µM (active) | 1.78 µM (active) | 10 µM (active) |  | 
COc1cc(O)c(C(CC(=O)N2CCCC(C(C)C)C2)c2ccc3c(c2)OCO3)c(OC)c1 (centres undefined) | inactive |  | inactive |  | inactive | inactive | inactive | 
CCc1nc2c(sc3nc4c(cc32)COC(C)(C)C4)c(=O)n1Cc1ccco1 | 6.34 µM (active) |  | 7.12 µM (active) | 0.634 µM (active) | inactive | 7.98 µM (active) |  | 
CC1(C)CCC2(C(=O)OC3OC(CO)C(O)C(O)C3O)CCC3(C)C(=CCC4C5(C)CCC(O)C(C)(C(=O)O)C5CCC43C)C2C1O (centres undefined) | inactive |  | inactive | inactive | inactive | inactive | inactive | 
N#Cc1cc(C2=Nc3ccc(Br)cc3NC(=O)C2)ccn1 | inactive |  | inactive | inactive | inactive | inactive | inactive | 
Cc1cnc(-c2ccccc2C(C)C)nc1NCC1CN(c2cccnc2)C1 | 11.3 µM (active) |  | 2.52 µM (active) | 8.96 µM (active) | inactive | 11.3 µM (active) | inactive | 
O=C(Nc1cncc(O)c1)c1cccs1 | 12.7 µM (active) |  | 2.25 µM (active) |  | inactive | 12.7 µM (active) | inactive | 
O=C1Nc2ccccc2/C1=C\c1ccc(O)c(F)c1 | 0.224 µM (active) |  | 5.65 µM (active) | inactive | 2.51 µM (active) | 15.8 µM (active) | inactive | 
COc1cccc(-c2no[n+]([O-])c2C#N)c1 | inactive |  | 10.1 µM (active) | inactive | inactive | inactive | inactive | 
Brc1ccc(-c2csc(N3CCC(c4nn[nH]n4)CC3)n2)cc1 | inactive |  | inactive |  | inactive | inactive | inactive | 
Cc1cc(C)nc(NC(=S)N2CCN(c3ccc4nsnc4c3)CC2)c1 | 8.96 µM (active) |  | 6.34 µM (active) | 1.79 µM (active) | 7.94 µM (active) | 1.13 µM (active) |  | 
Cc1ccc(S(=O)(=O)c2ccc([N+](=O)[O-])cn2)cc1 | 2 µM (active) |  | 1.13 µM (active) | 0.634 µM (active) | 2 µM (active) | 4.47 µM (active) |  | 
Cc1c(P(=O)(c2ccccc2)c2ccccc2)c2ccccc2n1C | inactive |  | inactive | 10.1 µM (active) | inactive | 7.12 µM (active) | inactive | 
O=C1Nc2ccccc2/C1=C\c1ccc(C(=O)O)cc1 | inactive |  | inactive | inactive | inactive | inactive | inactive | 
Cc1cnc(-c2ccccc2C(C)O)nc1NCC1CCN(c2cccnc2)CC1 (centres undefined) | inactive |  | 12.7 µM (active) |  | inactive | inactive | inactive | 

SMILES | Potency [1] | Potency [2] | Potency [3] | Potency [4] | Potency [5] | Potency [6] | Potency [7] | Potency [8]
NC(=O)C1CCN(c2ncc(-c3cccc(N4CCOCC4)c3)s2)CC1 | inactive |  | inactive | 6.34 µM (active) | inactive | inactive | inactive | 
N#CC1CCN(c2nc(-c3ccc(Br)cc3)cs2)CC1 | inactive |  | inactive |  | inactive | inactive | inactive | 
CCOC(=O)C1CCN(c2nc(-c3ccc(Br)cc3)cs2)CC1 | inactive |  | inactive | inactive | inactive | inactive | inactive | 
O=S(=O)(Nc1ccc(O)c2ncccc12)c1ccccc1F | 4.49 µM (active) |  | 2.83 µM (active) | 2.01 µM (active) | inactive | 2.25 µM (active) |  | 
COc1ccc([N+](=O)[O-])c(S(=O)(=O)c2ccccc2)n1 | 17.8 µM (active) |  | 15.8 µM (active) | 2.01 µM (active) | 4.47 µM (active) | 5.65 µM (active) |  | 
CS(=O)(=O)c1ccc(C(=O)OCC(=O)N2Cc3ccccc3C2)cc1[N+](=O)[O-] | inactive |  | 7.98 µM (active) |  | inactive | 28.2 µM (active) | inactive | 
O=C(Nc1cncc(NC(=O)c2cccs2)c1)c1cccs1 | inactive |  | inactive | inactive | inactive | 28.3 µM (active) | inactive | 
O=C1CC(c2ccccc2)CC2=C1C1(CCCC1)N=C(Nc1nc3ccccc3o1)N2 (centres undefined) | inactive |  | inactive | inactive | inactive | inactive | inactive | 
NC(=O)C1CCN(c2nc(-c3ccc4c(c3)OCCO4)cs2)CC1 | inactive |  | inactive |  | inactive |  | inactive | 
O=C(c1ccc(-c2cnc3c(O)cccc3c2)cc1)N1CCNCC1 | inactive |  | inactive |  | inactive |  | inactive | 
COc1ccc(-c2csc(NC(=O)c3ccncc3NS(=O)(=O)c3ccc(C)cc3)n2)cc1 | inactive |  |  | 22.5 µM (active) | inactive | inactive | inactive | 
O=[S+]([O-])(NCC#CCSc1nnc(-c2cccc3ccccc23)o1)c1ccc(F)cc1 | inactive |  | inactive |  | inactive |  | inactive | 
CC(=O)NC(C)c1cc(Cl)c2cccnc2c1O (centres undefined) | inactive |  | 28.3 µM (active) |  | inactive |  | inactive | 
Cc1noc(C)c1-c1ccc2ncnc(NCc3ccc(F)cc3)c2c1 | 12.6 µM (active) |  |  | 20.1 µM (active) | inactive | 12.6 µM (active) | inactive | 
CN(C)c1cccc(-c2csc(N3CCC(C(N)=O)CC3)n2)c1 | 12.7 µM (active) |  |  | 11.3 µM (active) | inactive | 12.7 µM (active) | inactive | 
NC(=O)C1CCN(c2nc(-c3ccc4occc(=O)c4c3)cs2)CC1 | inactive |  | inactive |  | inactive |  | inactive | 
O=c1nc(-c2ccccn2)sc2ccccc12 | inactive |  | inactive | 1.13 µM (active) | 15.8 µM (active) |  | inactive | 2.82 µM (active)
CC(C)(O)C1CC=C(C(=O)OCC2OC(Oc3c(O)cc(C(=O)O)cc3O)C(O)C(O)C2O)CC1 (centres undefined) | inactive |  | inactive |  | inactive |  | inactive | 
